Several values for one entry are separate records, joined by “and”; a condition that tells them apart may be missing. Identical values can stand only once. The whole screen tested about 5,500 compounds, of which about 2,000 (36%) were called active. Inconclusive results (about 18%) are left out. Rule as the data show it: active = normalized growth mostly below about 0.91 (no sharp cut-off); inconclusive = no clear call, values can overlap the other calls; inactive = mostly above about 0.92. The list shows a part of the results.
Test: chemical genetic growth profiling, strain panel (AID 1159580);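 also: tested at 20 µM; growth read once vehicle control cultures reached saturation at 30 °C; 1 = growth at the plate median or of vehicle wells; lower values mean less growth of the strain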
Details: S. cerevisiae deletion strains, growth OD

Measured: normalized growth

CC(C)C(=O)Nc1ccc([N+](=O)[O-])c(C(F)(F)F)c1
inactive: locus YAL013W, strain DEP1, stronger effect = lower value 0.995 | locus YAL021C, strain ccr4, stronger effect = lower value 1.03 | locus YAL026C, strain drs2, stronger effect = lower value 1.01 | locus YAL030W, strain snc1, stronger effect = lower value 1.02 | locus YAL040C, strain CLN3, stronger effect = lower value 0.959 | locus YBL061C, strain skt5, stronger effect = lower value 1.02 | locus YBR009C, strain hhf1, stronger effect = lower value 1.03 | locus YBR021W, strain FUR4, stronger effect = lower value 0.929 | locus YBR023C, strain chs3, stronger effect = lower value 1.03 | locus YBR171W, strain sec66, stronger effect = lower value 1.04 | locus YBR229C, strain ROT2, stronger effect = lower value 0.99 | locus YBR231C, strain swc5, stronger effect = lower value 0.994 | locus YBR279W, strain paf1, stronger effect = lower value 1.02 | locus YCL011C, strain gbp2, stronger effect = lower value 1.02 | locus YCL016C, strain dcc1, stronger effect = lower value 1.01 | locus YCL029C, strain bik1, stronger effect = lower value 0.99 | locus YCL061C, strain MRC1 (second series), stronger effect = lower value 0.999 | locus YCL069W, strain vba3, stronger effect = lower value 1.02 | locus YCR088W, strain abp1, stronger effect = lower value 1.01 | locus YDL005C, strain med2, stronger effect = lower value 1.03 | locus YDL035C, strain GPR1, stronger effect = lower value 0.993 | locus YDL040C, strain nat1, stronger effect = lower value 1.02 | locus YDL074C, strain BRE1, stronger effect = lower value 0.946 | locus YDL101C, strain DUN1, stronger effect = lower value 0.993 | locus YDL134C, strain PPH21, stronger effect = lower value 0.991 | locus YDL185W, strain tfp1, stronger effect = lower value 0.98 | locus YDL192W, strain arf1, stronger effect = lower value 0.977 | locus YDR001C, strain nth1, stronger effect = lower value 1.02 | locus YDR069C, strain doa4, stronger effect = lower value 1.02 | locus YDR101C, strain arx1, stronger effect = lower value 0.969 | locus YDR137W, strain rgp1, stronger effect = lower value 0.983 | locus YDR150W, strain NUM1, stronger effect = lower value 0.994 and 0.998 | locus YDR159W, strain sac3, stronger effect = lower value 1.03 | locus YDR162C, strain NBP2, stronger effect = lower value 0.982 | locus YDR195W, strain ref2 1.07 | locus YDR297W, strain sur2, stronger effect = lower value 1.01 | locus YDR318W, strain mcm21, stronger effect = lower value 0.964 | locus YDR334W, strain swr1, stronger effect = lower value 1.01 | locus YDR335W, strain msn5, stronger effect = lower value 1.03 | locus YDR363W, strain ESC2, stronger effect = lower value 1.05 | locus YDR388W, stronger effect = lower value 0.961 | locus YDR392W, strain spt3, stronger effect = lower value 0.999 | locus YDR502C, strain sam2, stronger effect = lower value 0.96 | locus YEL003W, strain gim4, stronger effect = lower value 1.02 | locus YEL037C, strain rad23, stronger effect = lower value 1.02 | locus YEL061C, strain CIN8 (second series), stronger effect = lower value 1.01 | locus YEL061C, strain CIN8, stronger effect = lower value 0.993 | locus YER002W, strain NOP16, stronger effect = lower value 0.972 | locus YER015W, strain faa2, stronger effect = lower value 1.02 | locus YER016W, strain bim1, stronger effect = lower value 1.01 | locus YER110C, stronger effect = lower value 0.979 | locus YER111C, strain swi4, stronger effect = lower value 1.03 | locus YER155C, strain BEM2 (second series), stronger effect = lower value 0.993 | locus YER155C, strain BEM2, stronger effect = lower value 0.985 | locus YER167W, strain BCK2, stronger effect = lower value 0.969 | locus YFR010W, strain ubp6, stronger effect = lower value 1.04 | locus YGL078C, strain dbp3, stronger effect = lower value 0.984 | locus YGL086W, strain mad1, stronger effect = lower value 0.984 | locus YGL167C, strain pmr1, stronger effect = lower value 1.03 | locus YGL173C, strain kem1, stronger effect = lower value 1.03 | locus YGL227W, strain vid30, stronger effect = lower value 1.03 | locus YGL240W, strain doc1, stronger effect = lower value 1.01 | locus YGL248W, strain PDE1, stronger effect = lower value 0.988 | locus YGL253W, strain hxk2, stronger effect = lower value 1.02 | locus YGR078C, strain PAC10, stronger effect = lower value 0.992 and 0.982 | locus YGR135W, strain pre9, stronger effect = lower value 0.968 | locus YGR229C, strain SMI1, stronger effect = lower value 0.978 | locus YGR252W, strain gcn5, stronger effect = lower value 0.916 | locus YHR013C, strain ard1, stronger effect = lower value 0.995 | locus YHR027C, strain rpn1, stronger effect = lower value 1.04 | locus YHR030C, strain SLT2, stronger effect = lower value 0.994 and 0.977 | locus YHR079C, strain IRE1 (second series), stronger effect = lower value 0.975 | locus YHR079C, strain IRE1, stronger effect = lower value 0.964 | locus YHR094C, strain hxt1, stronger effect = lower value 0.98 | locus YHR129C, strain ARP1, stronger effect = lower value 0.981 | locus YHR142W, strain chs7, stronger effect = lower value 1.03 | locus YHR200W, strain rpn10, stronger effect = lower value 0.963 | locus YIL066C, strain RNR3, stronger effect = lower value 0.986 | locus YIL073C, strain SPO22, stronger effect = lower value 0.98 | locus YIL125W, strain kgd1, stronger effect = lower value 0.983 | locus YIR030C, strain dcg1, stronger effect = lower value 0.973 | locus YJL092W, strain hpr5, stronger effect = lower value 1.03 | locus YJL095W, strain BCK1 (second series), stronger effect = lower value 1.01 | locus YJL095W, strain BCK1, stronger effect = lower value 0.958 and 0.976 | locus YJL115W, strain asf1, stronger effect = lower value 1.03 | locus YJL129C, strain trk1, stronger effect = lower value 1.04 | locus YJL134W, strain LCB3, stronger effect = lower value 0.986 | locus YJL154C, strain vps35, stronger effect = lower value 1.02 | locus YJL164C, strain tpk1, stronger effect = lower value 1.02 | locus YJL166W, strain qcr8, stronger effect = lower value 1.02 | locus YJL168C, strain set2, stronger effect = lower value 0.977 | locus YJL187C, strain SWE1 (second series), stronger effect = lower value 0.988 | locus YJR043C, strain POL32, stronger effect = lower value 0.967 | locus YJR066W, strain TOR1, stronger effect = lower value 0.92 | locus YJR075W, strain HOC1, stronger effect = lower value 0.98
